# The full list was thinned out, with the strongest signals kept by preference.
# Assays:
# Assay in all cases: glycan array binding signal (z-score within array); higher = stronger binding
# Conditions in all cases: glycan notation: IUPAC condensed, linker removed; mutation: E227A
# [1] = target: Fuc(a1-2)Gal(b1-3)GalNAc(a1-3)[Fuc(a1-2)]Gal(b1-4)Glc
# Outline: (§1)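 Columns mapping to the same glycan were averaged after glycan names were converted to IUPAC-condensed notation. The data come from 3228 arrays in the Consortium for Functional Glycomics database, limited to those with an available protein sequence. Binding is reported as a within-array Z-score averaged across arrays of one protein sequence and across linkers.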
# [2] = target: Fuc(a1-2)Gal(b1-3)GlcNAc(b1-3)[Gal(b1-4)GlcNAc(b1-6)]Gal(b1-4)Glc
# Outline: as §1
# [3] = target: Fuc(a1-2)Gal(b1-3)[Fuc(a1-4)]GlcNAc(b1-2)Man(a1-3)[Fuc(a1-2)Gal(b1-3)[Fuc(a1-4)]GlcNAc(b1-2)Man(a1-3)]Man(b1-4)GlcNAc(b1-4)GlcNAc
# Outline: as §1
# [4] = target: Fuc(a1-2)Gal(b1-4)Fuc(a1-3)]GlcNAc(b1-2)Man(a1-3)[Fuc(a1-2)Gal(b1-4)[Fuc(a1-3)]GlcNAc(b1-2)Man(a1-6)]Man(b1-4)GlcNAc(b1-4)GlcNAc
# Outline: as §1
# [5] = target: Fuc(a1-2)[Gal(a1-3)]Gal(b1-3)GlcNAc(b1-3)GalNAc
# Outline: as §1
# [6] = target: Fuc(a1-2)[Gal(a1-3)]Gal(b1-4)[Fuc(a1-3)]GlcNAc(b1-3)GalNAc
# Outline: as §1
# [7] = target: Fuc(a1-2)[Gal(a1-4)]Gal(b1-4)GlcNAc
# Outline: as §1
# [8] = target: Fuc(a1-2)[GalNAc(a1-3)]Gal(b1-3)GlcNAc(b1-3)GalNAc
# Outline: as §1
# [9] = target: Fuc(a1-2)[GalNAc(a1-3)]Gal(b1-4)[Fuc(a1-3)]GlcNAc
# Outline: as §1
# [10] = target: Fuc(a1-2)[GalNAc(b1-3)]Gal
# Outline: as §1
# [11] = target: Fuc(a1-3)[Gal(b1-4)]GlcNAc6S
# Outline: as §1
# [12] = target: Fuc(a1-3)[Gal3S(b1-4)]Glc
# Outline: as §1
# Gal(b1-2)Gal = target: Gal(b1-2)Gal
# Outline: as §1
# Gal(b1-3)Gal(b1-4)GlcNAc = target: Gal(b1-3)Gal(b1-4)GlcNAc
# Outline: as §1
# Gal(b1-3)GalNAc = target: Gal(b1-3)GalNAc
# Outline: as §1
# [13] = target: Gal(b1-3)GalNAc(b1-4)Gal(b1-4)Glc
# Outline: as §1
# [14] = target: Gal(b1-3)GlcNAc(a1-6)Gal(b1-4)GlcNAc
# Outline: as §1
# [15] = target: Gal(b1-3)GlcNAc(b1-6)Gal(b1-4)GlcNAc
# Outline: as §1
# Gal(b1-3)GlcNAc6S = target: Gal(b1-3)GlcNAc6S
# Outline: as §1
# Gal(b1-4)Glc = target: Gal(b1-4)Glc
# Outline: as §1
# [16] = target: Gal(b1-4)GlcNAc(b1-3)Gal(b1-4)GlcNAc(b1-3)Gal(b1-4)GlcNAc(b1-2)Man(a1-3)[Gal(b1-4)GlcNAc(b1-3)Gal(b1-4)GlcNAc(b1-3)Gal(b1-4)GlcNAc(b1-2)Man(a1-6)]Man(b1-4)GlcNAc(b1-4)GlcNAc
# Outline: as §1
# [17] = target: Gal(b1-4)GlcNAc(b1-3)Gal(b1-4)GlcNAc(b1-3)Gal(b1-4)GlcNAc(b1-2)[Gal(b1-4)GlcNAc(b1-3)Gal(b1-4)GlcNAc(b1-3)Gal(b1-4)GlcNAc(b1-6)]Man(a1-6)[Gal(b1-4)GlcNAc(b1-3)Gal(b1-4)GlcNAc(b1-3)Gal(b1-4)GlcNAc(b1-2)Man(a1-3)]Man(b1-4)GlcNAc(b1-4)[Fuc(a1-6)]GlcNAc
# Outline: as §1
# [18] = target: Gal(b1-4)GlcNAc(b1-6)[Gal(b1-3)]GalNAc
# Outline: as §1
# Gal3S(b1-4)Glc = target: Gal3S(b1-4)Glc
# Outline: as §1
# Gal6S(b1-3)GlcNAc6S = target: Gal6S(b1-3)GlcNAc6S
# Outline: as §1
# Gal6S(b1-4)Glc = target: Gal6S(b1-4)Glc
# Outline: as §1
# Gal6S(b1-4)Glc6S = target: Gal6S(b1-4)Glc6S
# Outline: as §1
# Gal6S(b1-4)GlcNAc = target: Gal6S(b1-4)GlcNAc
# Outline: as §1
# Gal6S(b1-4)GlcNAc6S = target: Gal6S(b1-4)GlcNAc6S
# Outline: as §1
# GalNAc(b1-4)GlcNAc6S = target: GalNAc(b1-4)GlcNAc6S
# Outline: as §1
# GalNAc4S6S(b1-4)GlcNAc = target: GalNAc4S6S(b1-4)GlcNAc
# Outline: as §1
# Glc(a1-6)Glc(a1-6)Glc = target: Glc(a1-6)Glc(a1-6)Glc
# Outline: as §1
# [19] = target: GlcNAc(a1-4)Gal(b1-4)GlcNAc
# Outline: as §1
# [20] = target: GlcNAc(a1-4)Gal(b1-4)GlcNAc(b1-3)Gal(b1-4)Glc
# Outline: as §1
# [21] = target: GlcNAc(b1-2)Man(a1-3)[GlcNAc(b1-2)Man(a1-6)]Man(b1-4)GlcNAc(b1-4)GlcNAc
# Outline: as §1
# GlcNAc(b1-3)Fuc = target: GlcNAc(b1-3)Fuc
# Outline: as §1
# [22] = target: GlcNAc(b1-3)Gal(b1-3)GalNAc
# Outline: as §1
# [23] = target: GlcNAc(b1-3)Gal(b1-4)GlcNAc(b1-3)Gal(b1-4)GlcNAc(b1-2)[GlcNAc(b1-3)Gal(b1-4)GlcNAc(b1-3)Gal(b1-4)GlcNAc(b1-6)]Man(a1-6)[GlcNAc(b1-3)Gal(b1-4)GlcNAc(b1-3)Gal(b1-4)GlcNAc(b1-2)Man(a1-3)]Man(b1-4)GlcNAc(b1-4)[Fuc(a1-6)]GlcNAc
# Outline: as §1
# [24] = target: GlcNAc(b1-3)Gal(b1-4)GlcNAc(b1-6)[GlcNAc(b1-3)Gal(b1-3)]GalNAc
# Outline: as §1
# GlcNAc(b1-3)GalNAc = target: GlcNAc(b1-3)GalNAc
# Outline: as §1
# [25] = target: Man(a1-2)Man(a1-3)[Man(a1-2)Man(a1-6)]Man
# Outline: as §1
# [26] = target: Man(a1-2)Man(a1-3)[Man(a1-6)]Man(a1-6)[Man(a1-2)Man(a1-3)]Man(b1-4)GlcNAc(b1-4)GlcNAc
# Outline: as §1
# [27] = target: Man(a1-3)[Man(a1-6)]Man(a1-6)[Man(a1-3)]Man
# Outline: as §1
# [28] = target: Neu5Ac(a2-3)Gal(b1-3)[Fuc(a1-4)]GlcNAc
# Outline: as §1
# [29] = target: Neu5Ac(a2-3)Gal(b1-3)]Neu5Ac(a2-3)Gal(b1-4)]GlcNAc
# Outline: as §1
# [30] = target: Neu5Ac(a2-3)Gal(b1-4)GlcNAc(b1-3)Gal(b1-4)GlcNAc(b1-3)Gal(b1-4)GlcNAc
# Outline: as §1
# [31] = target: Neu5Ac(a2-3)Gal(b1-4)[Fuc(a1-3)]GlcNAc(b1-3)GalNAc
# Outline: as §1
# [32] = target: Neu5Ac(a2-3)Gal(b1-4)[Fuc(a1-3)]GlcNAc(b1-6)[Neu5Ac(a2-3)Gal(b1-3)]GalNAc
# Outline: as §1
# [33] = target: Neu5Ac(a2-6)Gal(b1-4)GlcNAc(b1-2)Man(a1-3)Man(b1-4)GlcNAc(b1-4)GlcNAc
# Outline: as §1
# [34] = target: Neu5Ac(a2-6)Gal(b1-4)GlcNAc(b1-2)Man(a1-6)[Man(a1-3)]Man(b1-4)GlcNAc(b1-4)GlcNAc
# Outline: as §1
# [35] = target: Neu5Ac(a2-6)Gal(b1-4)GlcNAc(b1-3)Gal(b1-4)GlcNAc(b1-6)[Gal(b1-3)]GalNAc
# Outline: as §1
# [36] = target: Neu5Ac(a2-8)Neu5Ac(a2-8)Neu5Ac(a2-3)[Gal(b1-3)GalNAc(b1-4)]Gal(b1-4)Glc
# Outline: as §1
binder,measurement,setting,value
"Epa1-NP-mutant-E227A (Candida glabrata), Q6VBJ0 (protein) MILNPALFLNKCVCIYTTLILLLLTNGGYATSSNDISLASKDPTTFPLGCSPDITTPKKGLSMELYSYDFRKKGSYPCWDAAYLDPNYPRTGYKSHRLLAKVDGVTGNINFYYHATKGCTPQLGHLPASYNYPKPLTMTNFTMLLYGYFRPKVTGFHTFTISADDLLFVNFGAGNAFDCCRRDSSADHFGNYQAYAIWGSKTAKDELTVHLDAGVYYPIRLFYNNRAYDGALSFTFKTESNENTVSDFSEYFFSLDDTEEGCPGLISYDSSCASVKTSKIIGIDYHTETPNENLVPITKTIYHLGIPCTGTTTTPLCGSGFYDPLANKCVTINTSSTSSVTKTTSHTTSKEVSFHSSISSQKTLIPKSIPSPYGPIKSQSIPTEMETSSEISSSEYAFSDVISTPSHSPYTKKHSSLNSSSYTSTVIHSLTSYSISQGIFSTSLSEQNITSKSSTDKFSTATSMSNNITQSSIIISQFSTNNENYTTTSMHTSSDKISTETLNNSISTTTSILFSNSSTILKNNTTIISSDKDTHYHPVNPTIVCSTNKTEIICASITQPSISNSNNHWSSSVLKFNSTTVRSTLPSSAGSNETSINVPFSSSTESNTSTSSTSTSNSKMVRSTLPSSAGSNETSISVPFSSSTESNTSTSSTSTSNSKMVRSTLPSSAGSNETSINVPFSSSTESNTSTSSTSTSNSKTVRSTPFSSAGIIMTSLSQRNNKSASSYASSNSKCYNTADSCRKVHSTPSYLLTSSYTSEGVDYDCSLVSTKLKINDTNCVNNKHTTKSCLKTSVTTTIPTLEIKTARKSSSNTIGLHSYPTSSPNKSISSAPIIGYISSFKTIKTASPSYQTSDLTTITTITSLNNPGSTAVENTHESNDKSRKTSSNDISSKHSVIKETKDAVESSNKSHQTNTLKCSSIIIASSSHNSYESLGGTTLTLTLSKVYSPQNNDTLPFLEISEVNPSRTVLPESSKMMQYLTSTEERNKTARNTIATNIVSISTFHFEGEGNAIRMGYTQLLLMLIGIIVMNIGT",glycan array binding signal (z-score),[1],-0.214
same,glycan array binding signal (z-score),[2],-0.138
same,glycan array binding signal (z-score),[3],-0.162
same,glycan array binding signal (z-score),[4],-0.184
same,glycan array binding signal (z-score),[5],-0.204
same,glycan array binding signal (z-score),[6],-0.168
same,glycan array binding signal (z-score),[7],-0.221
same,glycan array binding signal (z-score),[8],-0.197
same,glycan array binding signal (z-score),[9],-0.13
same,glycan array binding signal (z-score),[10],-0.161
same,glycan array binding signal (z-score),[11],-0.143
same,glycan array binding signal (z-score),[12],-0.172
same,glycan array binding signal (z-score),Gal(b1-2)Gal,-0.041
same,glycan array binding signal (z-score),Gal(b1-3)Gal(b1-4)GlcNAc,2.03
same,glycan array binding signal (z-score),Gal(b1-3)GalNAc,1.28
same,glycan array binding signal (z-score),[13],3.42
same,glycan array binding signal (z-score),[14],-0.057
same,glycan array binding signal (z-score),[15],7.88
same,glycan array binding signal (z-score),Gal(b1-3)GlcNAc6S,1.37
same,glycan array binding signal (z-score),Gal(b1-4)Glc,-0.13
same,glycan array binding signal (z-score),[16],0.626
same,glycan array binding signal (z-score),[17],1.15
same,glycan array binding signal (z-score),[18],1.27
same,glycan array binding signal (z-score),Gal3S(b1-4)Glc,-0.193
same,glycan array binding signal (z-score),Gal6S(b1-3)GlcNAc6S,1.88
same,glycan array binding signal (z-score),Gal6S(b1-4)Glc,4.56
same,glycan array binding signal (z-score),Gal6S(b1-4)Glc6S,6.39
same,glycan array binding signal (z-score),Gal6S(b1-4)GlcNAc,5.93
same,glycan array binding signal (z-score),Gal6S(b1-4)GlcNAc6S,15.2
same,glycan array binding signal (z-score),GalNAc(b1-4)GlcNAc6S,-0.184
same,glycan array binding signal (z-score),GalNAc4S6S(b1-4)GlcNAc,-0.197
same,glycan array binding signal (z-score),Glc(a1-6)Glc(a1-6)Glc,-0.201
same,glycan array binding signal (z-score),[19],-0.198
same,glycan array binding signal (z-score),[20],-0.194
same,glycan array binding signal (z-score),[21],-0.191
same,glycan array binding signal (z-score),GlcNAc(b1-3)Fuc,-0.185
same,glycan array binding signal (z-score),[22],-0.176
same,glycan array binding signal (z-score),[23],-0.163
same,glycan array binding signal (z-score),[24],-0.207
same,glycan array binding signal (z-score),GlcNAc(b1-3)GalNAc,-0.214
same,glycan array binding signal (z-score),[25],-0.166
same,glycan array binding signal (z-score),[26],-0.198
same,glycan array binding signal (z-score),[27],-0.196
same,glycan array binding signal (z-score),[28],-0.197
same,glycan array binding signal (z-score),[29],-0.213
same,glycan array binding signal (z-score),[30],-0.202
same,glycan array binding signal (z-score),[31],-0.12
same,glycan array binding signal (z-score),[32],-0.16
same,glycan array binding signal (z-score),[33],-0.2
same,glycan array binding signal (z-score),[34],-0.2
same,glycan array binding signal (z-score),[35],0.553
same,glycan array binding signal (z-score),[36],-0.194
